Among the test systems are NCI-H23 lung; NCI-H226 lung; NCI-H322M lung; HOP-62 NSCLC; NCI-H460 lung; HOP-92 NSCLC; NCI-H522 lung; A549/ATCC NSCLC; 786-0 renal; COLO 205 colon; DU-145 prostate; K-562 leukemia; MALME-3M melanoma; MDA-MB-231 breast; RXF 393 renal; SF-268 CNS; SF-295 CNS; SF-539 CNS; UACC-257 melanoma; M14 melanoma.
Test in all cases: NCI-60 one-dose screen, 48 h (100 = growth as untreated, 0 = no growth, -100 = all killed)
Conditions in all cases: 10 µM unless noted

This is part of a sample that, as a whole, favours compounds with a hit. Of some 83,000 tested, about 20% had one in any assay.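 Note: values are percent growth. 100 is the growth of untreated cells, values between 100 and 0 indicate rising inhibition; between -100 and 0 indicates cell death.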 A number with no mark means an inactive call. Calls of active or inactive are those of the source. How the source made its calls: active means growth percent below 10; inactive means the rest.

Consider `CC(=O)O[C@H]1CC[C@@]2(C)C(=CC[C@H]3[C@@H]4C[C@@H](N5CC5)[C@H](C(C)=O)[C@@]4(C)CC[C@@H]32)C1`, for which the growth was 98.5% in the assay with NCI-H23 lung; 92.2% with NCI-H226 lung; 110% in the assay on NCI-H322M lung; 83.4% with HOP-62 NSCLC; 93.2% in the assay with NCI-H460 lung; 80.7% with HOP-92 NSCLC. In addition, the growth with NCI-H522 lung was 88.7%; in the assay on A549/ATCC NSCLC, 100%; with 786-0 renal it was 101%; in the assay on COLO 205 colon, 99.2%; in the assay with DU-145 prostate, 105%; with K-562 leukemia, 72.4%. For the same molecule, the growth is 98.1% in the assay with MALME-3M melanoma; 91.4% in the assay with MDA-MB-231 breast; 103% in the assay on RXF 393 renal; 93.2% in the assay on SF-268 CNS; 97.5% in the assay with SF-295 CNS; 88.8% in the assay on SF-539 CNS. Also, the values for the growth in the assay with UACC-257 melanoma and in the assay on M14 melanoma were 112% and 95.6%, respectively.
Consider `O=C(CC1(O)C(=O)N(Cc2ccccc2)c2ccc(F)cc21)c1ccc(C(=O)NCC2CCC3(CC2)OOC2(CCCCC2)OO3)cc1` (stereo not given), for which the growth with NCI-H23 lung is -70.8% (active); with NCI-H226 lung it was -43.2% (active); with NCI-H322M lung it was 50.1%; with HOP-62 NSCLC, -56.6% (active); with NCI-H460 lung, -51.8% (active); in the assay on HOP-92 NSCLC it was -71.8% (active). Further, the growth is -43.1% (active) with NCI-H522 lung; -52.4% (active) in the assay on A549/ATCC NSCLC; -67% (active) in the assay with 786-0 renal; -63.3% (active) in the assay on COLO 205 colon; -94.3% (active) in the assay with DU-145 prostate; -42.7% (active) in the assay on K-562 leukemia. Moreover, the growth with MALME-3M melanoma is -69.2% (active); in the assay on MDA-MB-231 breast, -74% (active); in the assay with RXF 393 renal, -80.4% (active); in the assay on SF-268 CNS, -60.3% (active); in the assay on SF-295 CNS, -14.1% (active); in the assay on SF-539 CNS, -84.8% (active). In addition, the growth in the assay on UACC-257 melanoma is -2.89% (active); in the assay with M14 melanoma it was 15.3%.
As for `CC1=C(CCCOC(=O)CN)C2=C(C)C3(CC3)[C@@](C)(O)C(=O)C2=C1`, the growth in the assay on NCI-H23 lung was 9.41% (active); with NCI-H226 lung, 90.5%; in the assay with NCI-H322M lung, 97.1%; in the assay with HOP-62 NSCLC it was 71.5%; with NCI-H460 lung, 15.3%; in the assay on HOP-92 NSCLC, 70.5%. The growth in the assay with NCI-H522 lung was 66.2%; with A549/ATCC NSCLC, 68.7%; in the assay with 786-0 renal it was 78.8%; in the assay with COLO 205 colon it was 49.6%; in the assay with DU-145 prostate it was 17%; in the assay with K-562 leukemia, 90.2%. The growth with MALME-3M melanoma was 114%; with MDA-MB-231 breast it was 95.2%; in the assay on RXF 393 renal it was -16.4% (active); in the assay on SF-268 CNS it was 48.7%; in the assay with SF-295 CNS, 86.8%; in the assay with SF-539 CNS it was 94%. The growth with UACC-257 melanoma is 86%; in the assay with M14 melanoma it was 73.8%.
For `COC(=O)[C@@H](C)C[C@H](Cc1ccccc1)NC(=O)c1csc([C@@H](C[C@H](C(C)C)N(C)C(=O)[C@H](C)NC(=O)[C@H]2CCCCN2C)OC(C)=O)n1`, the growth in the assay with NCI-H23 lung is 46%; in the assay with NCI-H226 lung, 61%; in the assay on NCI-H322M lung it was 40.6%; in the assay with HOP-62 NSCLC, 32.6%; with NCI-H460 lung it was 12%; in the assay with HOP-92 NSCLC it was 40.4%. Further, the growth in the assay with NCI-H522 lung was 8.96% (active); in the assay with A549/ATCC NSCLC, 46.6%; in the assay with 786-0 renal, 35%; in the assay with COLO 205 colon, -16.2% (active); with DU-145 prostate it was 4.34% (active); in the assay on K-562 leukemia it was 10% (active). Further, the growth is 44.2% in the assay with MALME-3M melanoma; 19.5% with MDA-MB-231 breast; 8.78% (active) in the assay on RXF 393 renal; 46.9% in the assay on SF-268 CNS; 17% with SF-295 CNS; -2.07% (active) in the assay with SF-539 CNS. For the same molecule, the growth is 45.8% in the assay on UACC-257 melanoma and 5.98% (active) in the assay on M14 melanoma.
Turning to `COC(=O)[C@@H](C)C[C@H](Cc1ccccc1)NC(=O)c1nc([C@@H](C[C@H](C(C)C)N(C)C(=O)[C@@H](NC(=O)[C@H]2CCCCN2C)C(C)C)OC(C)=O)sc1C`, the growth is 35% in the assay with NCI-H23 lung; 61.4% in the assay with NCI-H226 lung; 36.3% with NCI-H322M lung; 32.1% in the assay on HOP-62 NSCLC; 4.31% (active) in the assay with NCI-H460 lung; 3.74% (active) in the assay on HOP-92 NSCLC. The growth is -12.8% (active) in the assay on NCI-H522 lung; 10.6% in the assay with A549/ATCC NSCLC; 4.94% (active) in the assay with 786-0 renal; -36.5% (active) with COLO 205 colon; 5.34% (active) in the assay on DU-145 prostate; 8.3% (active) with K-562 leukemia. For the same molecule, the growth in the assay on MALME-3M melanoma was 54%; in the assay on MDA-MB-231 breast it was -11.6% (active); in the assay with RXF 393 renal, 44.4%; with SF-268 CNS it was 17.6%; in the assay with SF-295 CNS it was 15.4%; in the assay on SF-539 CNS it was -16.5% (active). The growth with UACC-257 melanoma is 59.9%; in the assay on M14 melanoma, -43.4% (active).
`COc1cc(/C=C\c2cc(OC)c(OC)c(OC)c2)cc(NS(=O)(=O)c2cccc(Cl)c2)c1OC`: the growth in the assay on NCI-H23 lung is 22.9%; with NCI-H226 lung it was 51.8%; in the assay with NCI-H322M lung it was 50%; in the assay on HOP-62 NSCLC, 63.2%; in the assay with NCI-H460 lung it was 6.99% (active); with HOP-92 NSCLC, 47%. Further, the growth was 9.96% (active) in the assay on NCI-H522 lung; 21.4% in the assay with A549/ATCC NSCLC; 6.56% (active) in the assay with 786-0 renal; -68.2% (active) with COLO 205 colon; -31.6% (active) in the assay with DU-145 prostate; 11.2% in the assay on K-562 leukemia. Moreover, the growth is 112% in the assay on MALME-3M melanoma; 27% in the assay on MDA-MB-231 breast; 37.8% with RXF 393 renal; -2.74% (active) in the assay with SF-268 CNS; 13.8% with SF-295 CNS; -0.958% (active) in the assay on SF-539 CNS. Also, the growth in the assay on UACC-257 melanoma is 57.3%; in the assay with M14 melanoma, 9.89% (active).
As for `COc1cc2ncnc(Nc3ccc(F)c(Cl)c3)c2cc1OCC(=O)N1CCN(C)CC1`, the growth in the assay on NCI-H23 lung is 98.1%; with NCI-H226 lung it was 102%; with NCI-H322M lung it was 26.6%; in the assay on HOP-62 NSCLC, 96.9%; in the assay with NCI-H460 lung it was 104%; in the assay with HOP-92 NSCLC it was 75.1%. The growth in the assay on NCI-H522 lung was 39.2%; in the assay on A549/ATCC NSCLC, 76.9%; in the assay on 786-0 renal, 70.9%; in the assay on COLO 205 colon, 104%; in the assay on DU-145 prostate it was 62.6%; with K-562 leukemia it was 82.8%. Besides, the growth in the assay with MALME-3M melanoma was 96.5%; in the assay with MDA-MB-231 breast, 94.7%; in the assay with RXF 393 renal, 88.8%; in the assay on SF-268 CNS it was 73.6%; in the assay on SF-295 CNS it was 92.8%; with SF-539 CNS, 98.2%. In addition, the growth in the assay on UACC-257 melanoma is 104%; with M14 melanoma, 97.5%.

(Values after PubChem BioAssay (NCI).)
